# Measured values taken from paper PMC4552634, “A New Set of Chemical Starting Points with Plasmodium falciparum Transmission-Blocking Potential for Antimalarial Drug Discovery” (PLoS ONE, 2015).
# Tested on: P. falciparum stage V gametocytes
# Set-up: BacTiter-Glo ATP luminescence viability of purified stage V gametocytes in 384-well plates, per cent inhibition versus DMSO
# Settings: 48 h, 5 µM; inhibitor
# Procedure: Once purified, gametocytes were counted using a Neubauer chamber, and the density was adjusted to 2.5 x 10^5 gametocytes/mL. Fifty μL of the gametocyte suspension (1.25 x 10^4 gametocytes) were added to each well of the 384-well plate containing the compounds, using a Multidrop combi (Thermo Electron Corporation). Plates were shaken for 5 sec to homogenize and then incubated at 37°C for 48 h in an atmosphere of 5% CO2, 5% O2, 90% N2. The ATP level of each well was determined using the BacTiter-Glo reagent (Promega) according to the recommendations of the manufacturer. The BacTiter-Glo assay generates a ‘glow-type’ luminescent signal produced by the luciferase reaction, which consists of mono-oxygenation of luciferin catalyzed by luciferase in the presence of Mg^2+, ATP and molecular oxygen. The luminescence was measured using a plate reader (Victor V, Perkin Elmer). […] The background value was subtracted from every other value of the assay prior to further calculation. The average of 16 replicates of vehicle control (0.5% or 0.1% DMSO) represents 100% of signal. Related to this value, each test concentration was calculated as percentage of control. All the calculations were done using MS Excel software. The compounds which presented inhibition ≥ 90% at 5 μM were progressed to the assay at 1 μM. […]
row,SMILES,% Inhibition [%]
1,CC[C@H]1CN2CCc3cc(OC)c(OC)cc3[C@@H]2C[C@@H]1C[C@H]1NCCc2cc(OC)c(OC)cc21 [TCMDC-125531],96.47
2,CCC1CN2CCc3cc(OC)c(OC)cc3C2CC1CC1NCCc2cc(OC)c(OC)cc21 (centres unmarked) [TCMDC-125849],100.9
